Screens from PubChem BioAssay.
Many of the other results were omitted from the sample, so hits are more common in it than they were.
MITF inhib: blocks MITF activity. TRPM1 promoter luciferase, luminescence, 24 h. inhibition, % (no concentration beside the values). 37,000 compounds, 0.28% hits; in the data active = inhibition above about 85%;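 also: human melanocyte line stably carrying TRPM1 promoter luciferase reporter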
Shh pathway inh: blocks Sonic Hedgehog signaling; Shh-LIGHT2 Gli-luciferase reporter, 30 h; inhibition, % (concentration not given with the values); 22,000 compounds, 2.1% hits; AID 2313;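 active = mean inhibition across valid replicates above about 65%, limit read from the data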;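 also: pathway switched on by Shh-conditioned medium diluted 1 in 25 in low serum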
BJeLR viab HTS: compounds reducing viability of BJeLR cells; BJeLR fibroblasts viability, CellTiterGlo ATP luminescence, 48 h; HRASV12, hTERT and SV40 LT/ST transformed; 30,000 compounds, 0.64% hits; viability loss activity score, % (concentration not given with the values); AID 2275; in the data active = viability loss activity score above about 50%;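 also: higher score means fewer live cells and less ATP luminescence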
Starred values were filed as active, the others as inactive; i = inactive; ? = inconclusive; . = no result shown.

SMILES | MITF inhib | Shh pathway inh | BJeLR viab HTS
C[C@H](CO)N1C[C@H](C)[C@H](CN(C)S(=O)(=O)c2ccc(F)cc2)Oc2c(NC(=O)C3CC3)cccc2C1=O | 7 | 103* | 4
Cc1cc(C)nc(NS(=O)(=O)c2ccc(NC(=O)c3ccccc3Cl)cc2)n1 | 7 | . | .
O=C(Nc1ccccc1)c1cc([N+](=O)[O-])ccc1Cl | -7 | 22 | -3
CC(=O)Nc1nc(C)cc2c1c(=O)oc1ccccc12 | . | . | 2
O/N=C(\Cn1cncn1)c1ccc(Cl)cc1Cl | -3 | -6 | -2
Cc1nc2nc(SCC(=O)N3CCC4(CC3)OCCO4)nn2c(C)c1Cc1ccccc1Cl | . | . | -1
CCOc1ccc(NC(=O)CSC2=NCCS2)cc1 | . | . | -1
Cc1nc2c([nH]1)C(c1ccc(C(C)C)cc1)C(C#N)=C(N)O2 (stereo not drawn) | 14 | -9 | 0
C/C=C(/C)C(=O)O[C@@H](C)[C@@](C)(O)C(=O)O[C@H](C)[C@@H](OC(=O)/C(C)=C\C)c1cc(OC)c2c(c1)OCO2 | 45 | 89* | 2
C[C@@H]1CN([C@H](C)CO)C(=O)Cc2cc(NC(=O)Nc3ccccc3)ccc2O[C@H]1CN(C)Cc1ccc2c(c1)OCO2 | -7 | -48 | .
COc1ccc(CN(C)C[C@@H]2OCCCC[C@@H](C)Oc3ccc(NS(=O)(=O)c4ccc(OC)cc4)cc3C(=O)N([C@H](C)CO)C[C@@H]2C)cc1 | -7 | . | .
Cc1cc2cc(CNC(=O)c3ccc4ccccc4c3)ccc2[nH]1 | . | . | 20
O=c1nc2s/c(=C\c3cccs3)c(=O)n2nc1Cc1ccccc1 | . | . | 0
CC1=C2CCC(C(=O)O)=CC2C(C(C)C)CC1 (stereo not drawn) | -2 | -24 | -2
C[C@H](CO)N1C[C@H](C)[C@H](CN(C)Cc2ccc(Oc3ccccc3)cc2)Oc2ccc(NC(=O)c3ccncc3)cc2C1=O | 2 | -4 | -5
C[C@@H]1CN([C@@H](C)CO)C(=O)Cc2cc(NS(C)(=O)=O)ccc2O[C@@H]1CN(C)CC1CCCCC1 | 5 | -19 | .
CCOc1ccc(-c2nc3ccc(-c4nc5ccc(N6CCN(C)CC6)cc5[nH]4)cc3[nH]2)cc1 | 79 | i | 126*
Cc1noc(C)c1S(=O)(=O)Nc1ccc2c(c1)CC(=O)N([C@@H](C)CO)C[C@H](C)[C@H](CN(C)C(=O)Nc1ccc(C(F)(F)F)cc1)O2 | 2 | 66* | .
CCOc1ccc(S(=O)(=O)NCc2ccccc2)cc1-c1nc2c(C(C)(C)C)nn(C)c2c(=O)[nH]1 | 76 | 79* | -3
COc1ccc(NC(=O)C2C=C3C=CC(=O)C=C3OC2=Nc2ccc(C(=O)O)cc2)cc1 (stereo not drawn) | . | . | 4
COc1ccc(-c2nnc(Nc3cccc(C(F)(F)F)c3)c3ccccc23)cc1 | 52 | 87* | -1
CC1=NN(c2ccccc2)C(c2ccc(OCC(=O)NCCC3=CCCCC3)cc2)C1 (stereo not drawn) | . | . | -8
C[C@@H]1O[C@@H](O[C@H]2[C@H](O[C@H]3[C@H](O)[C@@H](C(=O)O)O[C@@H](O[C@H]4CC[C@@]5(C)C(CC[C@]6(C)C5CC[C@]57OC[C@@]8(CCC(C)(C)CC85)[C@H](O)C[C@]76C)C4(C)C)[C@@H]3O[C@@H]3O[C@H](CO)[C@@H](O[C@@H]4OC[C@@H](O)[C@H](O)[C@H]4O)[C@H](O)[C@H]3O)O[C@H](CO)[C@H](O)[C@@H]2O)[C@H](O)[C@H](O)[C@H]1O (stereo partly drawn) | -15 | 42 | 6
Cc1ccc(Cc2nn3c(C(=O)c4cccs4)nn(-c4ccc(Cl)cc4)c3nc2=O)cc1 | 23 | 67* | -1
Cc1ccc(Cl)cc1N1CCN(C(=O)C2CCN(S(=O)(=O)c3cccs3)CC2)CC1 | . | . | 1
SMILES | MITF inhib | Shh pathway inh | BJeLR viab HTS
Cc1cccc(NC(=S)N(CCN2CCCCCC2)Cc2cccs2)c1 | . | . | 2
CC1(C)CC(C)(c2ccccc2)c2cc(SC#N)ccc2N1 (stereo not drawn) | 46 | 108* | -8
C[C@H](CO)N1C[C@H](C)[C@H](CN(C)S(=O)(=O)c2ccc(Cl)cc2)Oc2c(NC(=O)Nc3ccccc3)cccc2C1=O | -1 | 117* | -7
C[C@]12CCC3c4ccc(O)cc4CC[C@H]3C1CC[C@H]2O (stereo partly drawn) | 13 | 5 | -9
CC1CCC/C=C/C(=O)c2c(O)cc(O)cc2CC(=O)O1 (stereo not drawn) | 38 | 7 | 4
C[C@H](CO)N1C[C@H](C)[C@H](CN(C)S(=O)(=O)c2ccc(Cl)cc2)Oc2c(NC(=O)Nc3ccc(F)cc3)cccc2C1=O | 65 | 117* | 5
CC1(C)CCC(C)(C)c2cc(C(=O)Nc3ccc(C(=O)O)cc3)ccc21 | -28 | ? | 17
O=C1CCC(=O)N1c1c(F)c(F)nc(N2CCCCC2)c1F | . | . | -1
CCOC(OCC)P(=O)(O)CCCNCc1ccc(Cl)c(Cl)c1 | 88* | -30 | 29
CC1CCC2(NC1)OC1CC3C4CC=C5CC(O[C@@H]6O[C@H](CO)[C@@H](O[C@@H]7O[C@@H](C)[C@H](O)[C@@H](O)[C@H]7O)[C@H](O)[C@H]6O)CCC5(C)C4CCC3(C)C1C2C (stereo partly drawn) | 3 | 6 | -5
CN(C(=O)Cn1nc(C(F)(F)F)c2c1CCCC2)c1ccccc1 | . | . | -1
Cc1oc2c(c1C(=O)NC1CCCC1)C(=O)c1ccccc1C2=O | 70 | 59 | 35
CC(C)C[C@H]1C(=O)N2CCC[C@H]2[C@]2(O)O[C@](NC(=O)[C@@H]3C=C4c5cccc6[nH]c(Br)c(c56)C[C@H]4N(C)C3)(C(C)C)C(=O)N12 | 73 | 83* | -10
C[C@H](CO)N1C[C@H](C)[C@@H](CN(C)Cc2ccncc2)Oc2c(NC(=O)c3cnccn3)cccc2C1=O | -11 | 70* | 10
Cc1nc2cc(NS(=O)(=O)c3ccc(Oc4ccccc4)cc3)ccc2s1 | . | . | -2
O=C(Nc1ccc([N+](=O)[O-])cc1Cl)c1cc(Cl)ccc1O | 106* | 88* | 99*
C/C(=C\c1ccc(C(=O)O)cc1)c1ccc2c(c1)C(C)(C)CCC2(C)C | -27 | 66* | 1
C[C@H](CO)N1C[C@H](C)[C@H](CN(C)S(=O)(=O)c2cccs2)Oc2c(NC(=O)c3ccc(-c4nccs4)cc3)cccc2C1=O | 45 | 92* | .
Cc1cc(C)nc(SCC(=O)c2ccccc2)n1 | . | . | 9
COc1ccccc1C1CC(=O)NC(C)=C1C(=O)OC1CCCC1 (stereo not drawn) | . | . | 0
COCCN1C(=S)NC2c3ccccc3OC13CCCC23 (stereo not drawn) | . | . | 22
CCSC1=N/C(=C\c2ccccc2)C(=O)N1c1ccc(C)c(Cl)c1 | . | . | 2
